# In paper PMC5540273 (PLoS ONE, 2017):
# Columns and labels:
# Conditions in all cases: concentration: 1 μM, replicates: in singlicate; n = 1
# [1] = tested on: TYK2(JH2domain-pseudokinase)
# [2] = tested on: TYRO3
# [3] = tested on: ULK1
# [4] = tested on: ULK2
# [5] = tested on: ULK3
# [6] = tested on: T1, VEGFR2
# T1 construct: gene KDR
# [7] = tested on: T2, VPS34
# T2 construct: gene PIK3C3
# [8] = tested on: VRK2
# [9] = tested on: WEE1
# [10] = tested on: WEE2
# 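Also: KINOMEscan kinase panel screen.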
smiles,measurement,setting,value
O=C1NC(=O)C(c2ccccc2Cl)=C1Nc1cccc(Cl)c1 [SB-342409],%Inh,[1],29%
same,%Inh,[2],0%
same,%Inh,[3],36%
same,%Inh,[4],0%
same,%Inh,[5],24%
same,%Inh,[6],0%
same,%Inh,[7],0%
same,%Inh,[8],12%
same,%Inh,[9],0%
same,%Inh,[10],6%
COC(=O)Nc1nc2ccc(Oc3ccc(NC(=O)Nc4cc(C(F)(F)F)ccc4F)cc3)cc2[nH]1.Cl [GW654607],%Inh,[1],1%
same,%Inh,[2],66%
same,%Inh,[3],15%
same,%Inh,[4],0%
same,%Inh,[5],58%
same,%Inh,[6],92.3%
same,%Inh,[7],0%
same,%Inh,[8],0%
same,%Inh,[9],31%
same,%Inh,[10],0%
COC(=O)Nc1nc2ccc(Oc3ccc(CC(=O)Nc4cc(C(F)(F)F)ccc4F)cc3)cc2[nH]1 [GW680903],%Inh,[1],24%
same,%Inh,[2],0%
same,%Inh,[3],0%
same,%Inh,[4],0%
same,%Inh,[5],0%
same,%Inh,[6],63%
same,%Inh,[7],0%
same,%Inh,[8],13%
same,%Inh,[9],1%
same,%Inh,[10],0%
c1ccc(Oc2ccc(Nc3ccnc4cc(-c5ccc(CN6CCCCC6)o5)ccc34)cc2)nc1 [GW567143],%Inh,[1],17%
same,%Inh,[2],26%
same,%Inh,[3],0%
same,%Inh,[4],0%
same,%Inh,[5],15%
same,%Inh,[6],24%
same,%Inh,[7],0%
same,%Inh,[8],14%
same,%Inh,[9],8%
same,%Inh,[10],13%
CC(=O)Nc1cn2nc(Oc3cccc(NC(=O)c4cccc(C(F)(F)F)c4)c3)ccc2n1,%Inh,[1],0%
same,%Inh,[2],33%
same,%Inh,[3],0%
same,%Inh,[4],0%
same,%Inh,[5],0%
same,%Inh,[6],99.4%
same,%Inh,[7],24%
same,%Inh,[8],8%
same,%Inh,[9],21%
same,%Inh,[10],0%
Cc1ccc(NC(=O)c2cccc(N3CCCCC3)c2)cc1-c1ccc(C(=O)NCC2CC2)cc1 [GSK1917008],%Inh,[1],0%
same,%Inh,[2],0%
same,%Inh,[3],37%
same,%Inh,[4],13%
same,%Inh,[5],18%
same,%Inh,[6],6%
same,%Inh,[7],0%
same,%Inh,[8],0%
same,%Inh,[9],0%
same,%Inh,[10],18%
COc1ccc(NC(=O)c2ccoc2)cc1-c1ccc(C(=O)NCC2CC2)cc1 [GW810437],%Inh,[1],34%
same,%Inh,[2],12%
same,%Inh,[3],34%
same,%Inh,[4],28%
same,%Inh,[5],41%
same,%Inh,[6],0%
same,%Inh,[7],11%
same,%Inh,[8],0%
same,%Inh,[9],7%
same,%Inh,[10],13%
CN(c1ccc(F)c(NC(=O)c2cccc(OC(C)(C)C#N)c2Cl)c1)c1ccc2nc(NC(=O)C3CC3)sc2n1,%Inh,[1],0%
same,%Inh,[2],14%
same,%Inh,[3],2%
same,%Inh,[4],0%
same,%Inh,[5],4%
same,%Inh,[6],91.9%
same,%Inh,[7],0%
same,%Inh,[8],0%
same,%Inh,[9],0%
same,%Inh,[10],17%
CN1CCN(Cc2ccc(NC(=O)Nc3ccc(N(C)c4ccnc(Nc5ccc(CS(C)(=O)=O)cc5)n4)cc3)cc2)CC1.Cl [GW827654],%Inh,[1],87%
same,%Inh,[2],35%
same,%Inh,[3],0%
same,%Inh,[4],51%
same,%Inh,[5],95.9%
same,%Inh,[6],99.9%
same,%Inh,[7],42%
same,%Inh,[8],65%
same,%Inh,[9],0%
same,%Inh,[10],27%
N#CC1(c2cccc(C(=O)Nc3cccc(Oc4ccc5nc(NC(=O)C6CC6)sc5n4)c3)c2)CC1,%Inh,[1],0%
same,%Inh,[2],53%
same,%Inh,[3],0%
same,%Inh,[4],0%
same,%Inh,[5],0%
same,%Inh,[6],99.7%
same,%Inh,[7],0%
same,%Inh,[8],19%
same,%Inh,[9],0%
same,%Inh,[10],5%
CC(C)c1nc(-c2ccc(F)c(NS(=O)(=O)c3c(F)cccc3F)c2)c(-c2ccnc(Nc3ccc(N4CCOCC4)nc3)n2)s1 [GSK1804250],%Inh,[1],0%
same,%Inh,[2],86%
same,%Inh,[3],9%
same,%Inh,[4],19%
same,%Inh,[5],50%
same,%Inh,[6],47%
same,%Inh,[7],0%
same,%Inh,[8],11%
same,%Inh,[9],5%
same,%Inh,[10],16%
CCNc1nccc(-c2c(-c3ccc(F)cc3)ncn2C2CCN(C)CC2)n1,%Inh,[1],0%
same,%Inh,[2],26%
same,%Inh,[3],0%
same,%Inh,[4],0%
same,%Inh,[5],0%
same,%Inh,[6],0%
same,%Inh,[7],0%
same,%Inh,[8],0%
same,%Inh,[9],0%
same,%Inh,[10],0%
Cl.N#CCc1ccc(Nc2nccc(Nc3ccc(Oc4ccccc4)cc3)n2)cc1 [GW639905],%Inh,[1],72%
same,%Inh,[2],36%
same,%Inh,[3],23%
same,%Inh,[4],0%
same,%Inh,[5],15%
same,%Inh,[6],0%
same,%Inh,[7],0%
same,%Inh,[8],24%
same,%Inh,[9],0%
same,%Inh,[10],0%
O=C(O)C(F)(F)F.O=c1[nH]ccc2nc(N[C@@H]3CCNC3)nc(Nc3ccc4c(c3)S(=O)(=O)CC4)c12 [GSK2181306],%Inh,[1],57%
same,%Inh,[2],2%
same,%Inh,[3],99.9%
same,%Inh,[4],99.5%
same,%Inh,[5],98.6%
same,%Inh,[6],36%
same,%Inh,[7],88%
same,%Inh,[8],89%
same,%Inh,[9],18%
same,%Inh,[10],0%
COc1cccc(-c2nc(-c3ccccc3)[nH]c2-c2ccncc2)c1 [SB-610250],%Inh,[1],93.1%
same,%Inh,[2],0%
same,%Inh,[3],8%
same,%Inh,[4],0%
same,%Inh,[5],28%
same,%Inh,[6],0%
same,%Inh,[7],0%
same,%Inh,[8],43%
same,%Inh,[9],9%
same,%Inh,[10],0%
Cc1ccc(NC(=O)c2ccnc(N3CCCCC3)c2)cc1-c1ccc(C(=O)NCC2CC2)cc1 [GW775610],%Inh,[1],0%
same,%Inh,[2],0%
same,%Inh,[3],0%
same,%Inh,[4],0%
same,%Inh,[5],0%
same,%Inh,[6],0%
same,%Inh,[7],0%
same,%Inh,[8],100%
same,%Inh,[9],0%
same,%Inh,[10],37%
Nc1ncnc2scc(-c3ccc(NC(=O)Cc4cc(F)ccc4F)cc3)c12.O=C(O)C(F)(F)F [SB-731254-M],%Inh,[1],0%
same,%Inh,[2],0%
same,%Inh,[3],11%
same,%Inh,[4],1%
same,%Inh,[5],34%
same,%Inh,[6],80%
same,%Inh,[7],0%
same,%Inh,[8],0%
same,%Inh,[9],0%
same,%Inh,[10],0%
O=C(Nc1n[nH]c2nc(-c3ccccc3)ccc12)C1CC1 [SB-708999],%Inh,[1],29%
same,%Inh,[2],6%
same,%Inh,[3],11%
same,%Inh,[4],3%
same,%Inh,[5],9%
same,%Inh,[6],0%
same,%Inh,[7],14%
same,%Inh,[8],47%
same,%Inh,[9],0%
same,%Inh,[10],0%
Cc1cccc(Nc2nc(NCCN)ncc2C(N)=O)c1 [GSK1292139],%Inh,[1],95.8%
same,%Inh,[2],0%
same,%Inh,[3],64%
same,%Inh,[4],78%
same,%Inh,[5],41%
same,%Inh,[6],3%
same,%Inh,[7],0%
same,%Inh,[8],18%
same,%Inh,[9],0%
same,%Inh,[10],26%
COc1ccc(C2=C(Nc3cccc(O)c3)C(=O)NC2=O)cc1 [SB-390766],%Inh,[1],46%
same,%Inh,[2],0%
same,%Inh,[3],26%
same,%Inh,[4],0%
same,%Inh,[5],25%
same,%Inh,[6],0%
same,%Inh,[7],0%
same,%Inh,[8],0%
same,%Inh,[9],90%
same,%Inh,[10],6%
CN(c1ccc2c(c1)nc(NCc1ccccc1)n2C)c1ccnc(Nc2ccc(CS(C)(=O)=O)cc2)n1.Cl [GW811603],%Inh,[1],0%
same,%Inh,[2],0%
same,%Inh,[3],0%
same,%Inh,[4],16%
same,%Inh,[5],9%
same,%Inh,[6],99.5%
same,%Inh,[7],40%
same,%Inh,[8],100%
same,%Inh,[9],0%
same,%Inh,[10],29%
Cc1ccc(-c2ccc3occ(-c4ccc(S(C)=O)cc4)c3c2)nn1 (stereo not drawn),%Inh,[1],18%
same,%Inh,[2],0%
same,%Inh,[3],0%
same,%Inh,[4],0%
same,%Inh,[5],0%
same,%Inh,[6],0%
same,%Inh,[7],61%
same,%Inh,[8],0%
same,%Inh,[9],0%
same,%Inh,[10],0%
Cc1cccc(Nc2nc(N[C@H]3CCCC[C@H]3N)ncc2C(N)=O)c1.Cl [GSK986310],%Inh,[1],19%
same,%Inh,[2],21%
same,%Inh,[3],72%
same,%Inh,[4],80%
same,%Inh,[5],43%
same,%Inh,[6],0%
same,%Inh,[7],56%
same,%Inh,[8],0%
same,%Inh,[9],41%
same,%Inh,[10],8%
COc1cccc(NC(=O)NCCNc2ccnc(Nc3ccc(F)cc3)n2)c1 [GSK1379879],%Inh,[1],48%
same,%Inh,[2],0%
same,%Inh,[3],13%
same,%Inh,[4],0%
same,%Inh,[5],26%
same,%Inh,[6],0%
same,%Inh,[7],0%
same,%Inh,[8],0%
same,%Inh,[9],31%
same,%Inh,[10],6%
Cc1ccc(C)c(NC(=O)Nc2ccc(C)c(-c3ccc(C(=O)Nc4ccncc4)cc3)c2)c1 [GSK1398473],%Inh,[1],4%
same,%Inh,[2],20%
same,%Inh,[3],10%
same,%Inh,[4],0%
same,%Inh,[5],15%
same,%Inh,[6],3%
same,%Inh,[7],0%
same,%Inh,[8],0%
same,%Inh,[9],12%
same,%Inh,[10],12%
Cc1cc(-c2ccnc(Nc3cccc(C#N)c3)n2)cc(C)c1O [GSK1440913],%Inh,[1],99.4%
same,%Inh,[2],23%
same,%Inh,[3],1%
same,%Inh,[4],0%
same,%Inh,[5],54%
same,%Inh,[6],6%
same,%Inh,[7],70%
same,%Inh,[8],3%
same,%Inh,[9],0%
same,%Inh,[10],2%
Cl.O=C(Nc1ccc(Oc2ccc3[nH]c(NC(=O)c4ccco4)nc3c2)cc1)Nc1cc(C(F)(F)F)ccc1F [GW683134],%Inh,[1],24%
same,%Inh,[2],42%
same,%Inh,[3],24%
same,%Inh,[4],0%
same,%Inh,[5],32%
same,%Inh,[6],78%
same,%Inh,[7],0%
same,%Inh,[8],15%
same,%Inh,[9],0%
same,%Inh,[10],0%
O=C(Nc1n[nH]c2nc(-c3ccccc3O)ccc12)C1CC1 [SB-711880],%Inh,[1],6%
same,%Inh,[2],0%
same,%Inh,[3],0%
same,%Inh,[4],0%
same,%Inh,[5],16%
same,%Inh,[6],0%
same,%Inh,[7],0%
same,%Inh,[8],0%
same,%Inh,[9],0%
same,%Inh,[10],79%
COc1cc(Nc2nccc(N3CCC(NC(=O)Nc4ccc5c(c4)OCO5)C3)n2)cc(OC)c1OC (stereo not drawn) [GSK1379766],%Inh,[1],52%
same,%Inh,[2],0%
same,%Inh,[3],14%
same,%Inh,[4],14%
same,%Inh,[5],86%
same,%Inh,[6],7%
same,%Inh,[7],0%
same,%Inh,[8],0%
same,%Inh,[9],0%
same,%Inh,[10],0%
COC(=O)Nc1nc2cc(Oc3ccc(NC(=O)Nc4cccc(SC)c4)cc3)ccc2[nH]1.Cl [GW697999],%Inh,[1],20%
same,%Inh,[2],0%
same,%Inh,[3],14%
same,%Inh,[4],0%
same,%Inh,[5],21%
same,%Inh,[6],77%
same,%Inh,[7],18%
same,%Inh,[8],26%
same,%Inh,[9],28%
same,%Inh,[10],11%
